# Experimental data as given in PubChem BioAssay AID1159580 (chemical genetic matrix, 2015).
# Out of some 5,500 compounds screened, about 2,000 (36%) were called active. About 18% were inconclusive and are not listed. The list shows a part of the results. Values without a mark were called inactive. Cut-off read from the data, not from the text of the source: active = normalized growth mostly below about 0.91 (no sharp cut-off); inconclusive = no clear call, values can overlap the other calls; inactive = mostly above about 0.92.
# Test: chemical genetic growth profiling, strain panel (AID 1159580);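 note: tested at 20 µM; growth read once vehicle control cultures reached saturation at 30 °C; 1 = growth at the plate median or of vehicle wells; lower values mean less growth of the strain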
# Settings: S. cerevisiae deletion strains, growth OD
smiles,measurement,setting,value
O=C(O)[C@@H](S)[C@@H](S)C(=O)O,normalized growth,"locus YAL021C, strain ccr4, hits give low values",0.545 (active)
same,normalized growth,"locus YAL026C, strain drs2, hits give low values",0.836 (active)
same,normalized growth,"locus YAL030W, strain snc1, hits give low values",0.975
same,normalized growth,"locus YBL061C, strain skt5, hits give low values",0.967
same,normalized growth,"locus YBR009C, strain hhf1, hits give low values",0.875 (active)
same,normalized growth,"locus YBR023C, strain chs3, hits give low values",0.962
same,normalized growth,"locus YBR171W, strain sec66, hits give low values",0.976
same,normalized growth,"locus YBR231C, strain swc5, hits give low values",0.887 (active)
same,normalized growth,"locus YBR279W, strain paf1, hits give low values",0.922 (active)
same,normalized growth,"locus YCL011C, strain gbp2, hits give low values",0.921
same,normalized growth,"locus YCL016C, strain dcc1, hits give low values",0.945
same,normalized growth,"locus YCL061C, strain MRC1, hits give low values",0.936
same,normalized growth,"locus YCL069W, strain vba3, hits give low values",0.953
same,normalized growth,"locus YCR088W, strain abp1, hits give low values",0.971
same,normalized growth,"locus YDL005C, strain med2, hits give low values",1
same,normalized growth,"locus YDL040C, strain nat1, hits give low values",0.971
same,normalized growth,"locus YDR001C, strain nth1, hits give low values",0.971
same,normalized growth,"locus YDR069C, strain doa4, hits give low values",0.681 (active)
same,normalized growth,"locus YDR137W, strain rgp1, hits give low values",0.73 (active)
same,normalized growth,"locus YDR159W, strain sac3, hits give low values",0.91
same,normalized growth,"locus YDR195W, strain ref2",1.01
same,normalized growth,"locus YDR297W, strain sur2, hits give low values",0.975
same,normalized growth,"locus YDR334W, strain swr1, hits give low values",0.958
same,normalized growth,"locus YDR335W, strain msn5, hits give low values",0.911 (active)
same,normalized growth,"locus YDR392W, strain spt3, hits give low values",0.532 (active)
same,normalized growth,"locus YEL003W, strain gim4, hits give low values",0.962
same,normalized growth,"locus YEL037C, strain rad23, hits give low values",0.953
same,normalized growth,"locus YEL061C, strain CIN8 (second series), hits give low values",0.977
same,normalized growth,"locus YER015W, strain faa2, hits give low values",0.958
same,normalized growth,"locus YER016W, strain bim1, hits give low values",0.952
same,normalized growth,"locus YER111C, strain swi4, hits give low values",0.965
same,normalized growth,"locus YER155C, strain BEM2 (second series), hits give low values",0.662 (active)
same,normalized growth,"locus YFR010W, strain ubp6, hits give low values",0.828 (active)
same,normalized growth,"locus YGL167C, strain pmr1, hits give low values",0.976
same,normalized growth,"locus YGL173C, strain kem1, hits give low values",0.892 (active)
same,normalized growth,"locus YGL227W, strain vid30, hits give low values",0.978
same,normalized growth,"locus YGL240W, strain doc1, hits give low values",0.886 (active)
same,normalized growth,"locus YGL253W, strain hxk2, hits give low values",0.678 (active)
same,normalized growth,"locus YHR013C, strain ard1, hits give low values",0.533 (active)
same,normalized growth,"locus YHR027C, strain rpn1, hits give low values",0.885 (active)
same,normalized growth,"locus YHR030C, strain SLT2, hits give low values",0.337 (active)
same,normalized growth,"locus YHR079C, strain IRE1, hits give low values",0.426 (active)
same,normalized growth,"locus YHR142W, strain chs7, hits give low values",0.937
same,normalized growth,"locus YJL092W, strain hpr5, hits give low values",0.932
same,normalized growth,"locus YJL095W, strain BCK1 (second series), hits give low values",0.973
same,normalized growth,"locus YJL095W, strain BCK1, hits give low values",0.413 (active)
same,normalized growth,"locus YJL115W, strain asf1, hits give low values",0.969
same,normalized growth,"locus YJL129C, strain trk1, hits give low values",0.982
same,normalized growth,"locus YJL154C, strain vps35, hits give low values",0.979
same,normalized growth,"locus YJL164C, strain tpk1, hits give low values",0.966
same,normalized growth,"locus YJL166W, strain qcr8, hits give low values",0.859 (active)
same,normalized growth,"locus YJL187C, strain SWE1, hits give low values",0.979
same,normalized growth,"locus YJR066W, strain TOR1, hits give low values",0.417 (active)
same,normalized growth,"locus YKL160W, strain elf1, hits give low values",0.974
same,normalized growth,"locus YKR026C, strain gcn3, hits give low values",0.978
same,normalized growth,"locus YKR091W, strain srl3, hits give low values",0.977
same,normalized growth,"locus YLL001W, strain dnm1, hits give low values",0.888 (active)
same,normalized growth,"locus YLL026W, hits give low values",0.932
same,normalized growth,"locus YLL041C, strain sdh2, hits give low values",0.978
same,normalized growth,"locus YLR027C, strain aat2, hits give low values",0.938
same,normalized growth,"locus YLR113W, strain HOG1, hits give low values",0.443 (active)
same,normalized growth,"locus YLR221C, strain rsa3, hits give low values",0.919
same,normalized growth,"locus YLR258W, strain gsy2, hits give low values",0.93
same,normalized growth,"locus YLR262C, strain YPT6 (second series), hits give low values",0.898
same,normalized growth,"locus YLR320W, strain mms22, hits give low values",0.798 (active)
same,normalized growth,"locus YLR342W, strain FKS1, hits give low values",0.964
same,normalized growth,"locus YLR357W, strain rsc2, hits give low values",0.798 (active)
same,normalized growth,"locus YLR370C, strain arc18, hits give low values",0.81 (active)
same,normalized growth,"locus YLR384C, strain iki3, hits give low values",0.979
same,normalized growth,"locus YML120C, strain ndi1, hits give low values",0.987
same,normalized growth,"locus YMR058W, strain fet3, hits give low values",0.832 (active)
same,normalized growth,"locus YMR125W, strain sto1, hits give low values",0.951
same,normalized growth,"locus YMR129W, hits give low values",0.963
same,normalized growth,"locus YMR205C, strain PFK2, hits give low values",0.808 (active)
same,normalized growth,"locus YMR231W, strain pep5, hits give low values",0.982
same,normalized growth,"locus YNL071W, strain lat1, hits give low values",0.695 (active)
same,normalized growth,"locus YNL183C, strain NPR1, hits give low values",0.516 (active)
same,normalized growth,"locus YNL209W, strain ssb2, hits give low values",0.974
same,normalized growth,"locus YNL248C, strain rpa49, hits give low values",0.926
same,normalized growth,"locus YNL322C, strain KRE1 (second series), hits give low values",0.97
same,normalized growth,"locus YNR049C, strain mso1, hits give low values",0.941
same,normalized growth,"locus YOR001W, strain rrp6, hits give low values",0.992
same,normalized growth,"locus YOR070C, strain gyp1, hits give low values",0.961
same,normalized growth,"locus YOR080W, strain dia2, hits give low values",0.968
same,normalized growth,"locus YOR083W, strain WHI5, hits give low values",0.924
same,normalized growth,"locus YOR106W, strain vam3, hits give low values",0.496 (active)
same,normalized growth,"locus YOR231W, strain MKK1, hits give low values",0.324 (active)
same,normalized growth,"locus YOR265W, strain rbl2, hits give low values",0.976
same,normalized growth,"locus YOR270C, strain vph1, hits give low values",0.357 (active)
same,normalized growth,"locus YOR290C, strain snf2, hits give low values",0.722 (active)
same,normalized growth,"locus YPL051W, strain arl3, hits give low values",0.899 (active)
same,normalized growth,"locus YPL078C, strain atp4, hits give low values",0.96
same,normalized growth,"locus YPL106C, strain sse1, hits give low values",0.931
same,normalized growth,"locus YPL240C, strain hsp82, hits give low values",0.987
same,normalized growth,"locus YPL256C, strain CLN2, hits give low values",0.474 (active)
